Screening results from PubChem.
Most compounds without a hit are left out; they make up all but 1.6% or so of the library.
KCNQ2 enhance: enhances the rat KCNQ2 potassium channel; O88943; CHO-K1 KCNQ2, FluxOR thallium flux fluorescence; stronger effect = higher value; B-score at 10 µM; 0.54% of 310,000 active; AID 2239;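 active = fluorescence ratio B-score at least 3 SD of library B-scores, with initial fluorescence B-score within 3 of them, cut at about 5.3 in these data; same plate scores as AID 2156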;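 note: B-score of peak minus minimum over baseline fluorescence ratio after K+ and Tl+ stimulus; positive B-score means potentiation of KCNQ2 with more thallium influx and brighter signal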
KCNQ2 block: blocks the rat KCNQ2 potassium channel; B-score at 10 µM; 1.1% of 310,000 active; CHO-K1 KCNQ2, FluxOR thallium flux, 20 min; stronger effect = lower value; O88943;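 active = fluorescence ratio B-score at most minus 3 library SDs, with starting brightness B-score within 2 library SDs, cut at about -5.5 in these data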
Kir21 conf inh: confirmation of mouse Kir2.1 potassium channel inhibitors; Kir2.1-expressing cells, FluxOR thallium flux fluorescence; stronger effect = lower value; shares compounds with KCNQ2 enhance; Tl flux remaining, % of negative control (stronger effect = lower value), % at 10 µM; 41% of 2,300 active;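 active = Primary-screen hit whose thallium flux fell at least 3 control SD below untreated wells in both duplicates, with normal baseline fluorescence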
Target sequence (P35561 whole entry, looked up): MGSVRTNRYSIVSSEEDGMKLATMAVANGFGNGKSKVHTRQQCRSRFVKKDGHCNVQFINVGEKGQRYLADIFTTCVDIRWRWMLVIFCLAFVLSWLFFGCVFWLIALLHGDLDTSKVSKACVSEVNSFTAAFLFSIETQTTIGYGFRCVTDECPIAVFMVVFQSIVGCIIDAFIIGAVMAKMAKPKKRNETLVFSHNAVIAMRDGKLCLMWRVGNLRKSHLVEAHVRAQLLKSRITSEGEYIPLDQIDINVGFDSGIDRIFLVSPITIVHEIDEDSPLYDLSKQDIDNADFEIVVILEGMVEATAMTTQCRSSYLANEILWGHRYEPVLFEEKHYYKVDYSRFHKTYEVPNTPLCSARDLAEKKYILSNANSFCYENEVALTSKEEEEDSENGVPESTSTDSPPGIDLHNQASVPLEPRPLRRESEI
HEK293 ctr: alters thallium flux in parental HEK293 cells, Kir2.1 counter-screen | FluxOR thallium flux fluorescence; 0% = unstimulated blank wells | 19% of 2,300 active | FluxOR signal as % of negative control (100 = no effect), % at 10 µM | shares compounds with KCNQ2 enhance | AID 2105;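 active = dye signal at least 3 control SD above or below untreated wells in both duplicates, raw fluorescence within 3, either direction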;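 note: percent is based on the flux ratio of peak minus minimum fluorescence over baseline F0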
CHO-K1 Tl ctr: counter-screen for KCNQ2 potentiators: effect in parental CHO-K1 cells; shares compounds with KCNQ2 enhance; FluxOR thallium flux fluorescence; zero = vehicle mean+3SD, 100% = vehicle-minus-blank window; activity increase over 3SD of controls, % at 10 µM; 43% of 1,200 active;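 active = signal rise of at least 3 SD above the untreated control mean, in both duplicate wells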;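 note: counter screen of KCNQ2 potentiator hits so any rise reflects channel-independent effects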
KCNQ1 sel pot: tests whether KCNQ2 potentiators also act on human KCNQ1. activation over 3SD threshold, % at 10 µM. CHO KCNQ1 stable, FluxOR thallium flux fluorescence; beyond 3SD, as % of vehicle-control signal. AID 2283. 28% of 1,200 active. shares compounds with KCNQ2 enhance;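 active = fluorescence ratio rise of at least 3 SD of vehicle wells above their mean, in both replicate wells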
KCNQ2 pot conf: confirmation of rat KCNQ2 potassium channel potentiators | shares compounds with KCNQ2 enhance | CHO-KCNQ2 cells, FluxOR thallium flux fluorescence | potentiation, less the hit threshold, % at 10 µM | 68% of 1,200 active;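 active = fluorescence ratio rising 3 SD or more over the vehicle control mean in both replicates, plus primary screen hit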;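 note: peak minus minimum thallium fluorescence divided by baseline after K/Tl stimulus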
Kir2-1 sel: tests whether KCNQ2 potentiators also affect mouse Kir2.1; shares compounds with KCNQ2 enhance; HEK293 Kir2.1, FluxOR thallium flux fluorescence; activity over 3SD threshold, % at 10 µM; 2% of 1,200 active; AID 2345;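 active = fluorescence ratio rise of at least 3 SD above the vehicle-control mean, seen in both replicates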
KCNQ2 W236L pot: potentiates the retigabine-insensitive rat KCNQ2 W236L mutant channel | 10% of 940 active | current increase over 3SD of negative controls (%), stronger effect = higher value, % at 25 µM | shares compounds with KCNQ2 enhance | AID 2558 | CHO KCNQ2-W236L, automated patch clamp current;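 active = current increase at least 3 SD of the untreated controls above them in both duplicate recordings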
Large screens that a line does not name were inactive (follow-up assays come after a bar, where shown).

CCOC(=O)CSc1nc(Cc2ccccc2)nc2ccccc12	none (no result: KCNQ2 enhance) | Kir21 conf inh 70% | HEK293 ctr inactive
Cc1ccc(C(C)(O)CS(=O)(=O)Cc2ccccc2Cl)cc1 (centres undefined)	none (no result: KCNQ2 enhance)
CCCCCCCCC/C(=N\O)c1ccccn1	KCNQ2 enhance 24 | Kir21 conf inh inactive | HEK293 ctr 66% | CHO-K1 Tl ctr inactive | KCNQ1 sel pot inactive | KCNQ2 pot conf 20 | Kir2-1 sel inactive | KCNQ2 W236L pot inactive
O=C(CSc1nc(=O)n(CCCN2CCOCC2)c2c1CCCC2)Nc1cccc(F)c1	none
CC(C)O/C(=N\S(=O)(=O)c1ccc(Cl)cc1)c1ccccc1	none (no result: KCNQ2 enhance) | Kir21 conf inh 66% | HEK293 ctr inactive
O=c1c2cccnc2[nH]c(=S)n1CCC1=CCCCC1	KCNQ2 enhance 12 | Kir21 conf inh inactive | HEK293 ctr 278% | CHO-K1 Tl ctr 7.6 | KCNQ1 sel pot inactive | KCNQ2 pot conf 48 | Kir2-1 sel inactive | KCNQ2 W236L pot inactive
Cc1c(Cl)c(C(=O)N2CCCCCC2)nn1C	none (no result: KCNQ2 enhance)
COc1ccccc1OCC(=O)Nc1cc(C)ccc1NC(=O)c1ccco1	none (no result: KCNQ2 enhance)
Cc1cccc(C)c1NC(=O)CN(C)C(=O)c1cccc(NS(=O)(=O)c2ccccc2)c1	none (no result: KCNQ2 enhance)
O=C(CCc1ccccc1)N=C1SC2CS(=O)(=O)CC2N1c1ccccc1 (centres undefined)	none
O=C(NCCCN1CCOCC1)c1cc(-c2ccc(Cl)s2)nc2ccccc12	none
CC(=O)Nc1ccc(NC(=O)CC23CC4CC(CC(C4)C2)C3)cc1	none
Cc1ccc(CC(=O)O/N=C(\N)Cc2ccc([N+](=O)[O-])cc2)cc1	none (no result: KCNQ2 enhance)
CCCCCCCn1c(NC(=O)CC)nc2ccccc21	KCNQ2 enhance 10 | Kir21 conf inh inactive | HEK293 ctr inactive | CHO-K1 Tl ctr inactive | KCNQ1 sel pot inactive | KCNQ2 pot conf 61 | Kir2-1 sel inactive | KCNQ2 W236L pot inactive
Cc1ccc(N(CC(=O)NCc2ccco2)C(=O)CCC(=O)Nc2nccs2)c(C)c1	none (no result: KCNQ2 enhance)
CCN(CC)CCNc1nc(C(F)(F)F)nc2c1nnn2Cc1ccccc1	none
CCOC(=O)C1CCN(C(=O)COC(=O)C2CCN(S(=O)(=O)c3ccc(C)c(C)c3)CC2)CC1	none (no result: KCNQ2 enhance)
CCc1ccc(OCC(=O)NCc2ccco2)c(Br)c1	KCNQ2 enhance 7.8 | Kir21 conf inh inactive | HEK293 ctr inactive | CHO-K1 Tl ctr inactive | KCNQ1 sel pot inactive | KCNQ2 pot conf 22 | Kir2-1 sel inactive | KCNQ2 W236L pot inactive
Oc1ccc(Br)cc1-c1ccnn1-c1ccccc1	none (no result: KCNQ2 enhance)
CCNC(=O)CC1C(=O)N(c2cccc(C)c2)C(=O)N1CCC(C)C (centres undefined)	none
Cc1cc(C)c(C#N)c(N2CCN(c3ccccc3)CC2)n1	none (no result: KCNQ2 enhance)
NS(=O)(=O)c1ccc(CCNC(=O)CNC(=O)c2ccc(Oc3ccccc3)cc2)cc1	none (no result: KCNQ2 enhance)
O=C(CCNC(=O)c1ccc(Br)cc1)Nc1ccccc1N1CCCC1	none (no result: KCNQ2 enhance)
O=C(Nc1nnc(-c2ccc3c(c2)CCCC3)o1)c1ccccc1	KCNQ2 enhance 7.11 | Kir21 conf inh inactive | HEK293 ctr 289.0% | CHO-K1 Tl ctr inactive | KCNQ1 sel pot inactive | KCNQ2 pot conf 8.6 | Kir2-1 sel inactive | KCNQ2 W236L pot inactive
O=C(COc1ccc2c(-c3ccccc3)cc(=O)oc2c1)NCC(O)c1ccccc1 (centres undefined)	none
CCC[C@H](CN[C@@H](CNC)[C@H](C)CC)NCCc1cc(C(F)(F)F)cc(C(F)(F)F)c1	none (no result: KCNQ2 enhance)
Cc1ccc(OCCCCN2CCc3ccccc3C2)cc1	none
COC(=O)c1c(NC(=O)c2ccco2)sc2c1CCC2	none (no result: KCNQ2 enhance)
CCOC(=O)C1(CC2CC2)CCN(Cc2ccc(C(=O)OC)cc2)CC1	none (no result: KCNQ2 enhance)
O=C(NC(=S)Nc1ccccc1)c1cc(-c2ccccc2)nc2ccccc12	KCNQ2 enhance 16.9 | Kir21 conf inh inactive | HEK293 ctr 131.0% | CHO-K1 Tl ctr inactive | KCNQ1 sel pot inactive | KCNQ2 pot conf 1.7 | Kir2-1 sel inactive | KCNQ2 W236L pot inactive
O=C(Cn1ncc2c3ccccc3n(Cc3ccccc3)c2c1=O)N1CCN(c2ccccn2)CC1	KCNQ2 enhance 7.5 | Kir21 conf inh inactive | HEK293 ctr inactive | CHO-K1 Tl ctr inactive | KCNQ1 sel pot 42 | KCNQ2 pot conf 20 | Kir2-1 sel inactive | KCNQ2 W236L pot inactive
C(=N\Nc1ccccn1)/c1ccc2c(c1)OCCO2	none
